# Values joined by “and” are separate entries in the source; they are usually repeats but may differ in a detail not shown here. Identical values can stand only once. Results filed as inconclusive are left out. Where a call stands in place of a potency, no number is given. Values without a mark were called inactive. Active and inactive are the calls of the source. Unless noted, calls come from the whole dose curve; as a rule, active = well fitted curve in the direction sought with a large enough effect in the repeat runs; inconclusive = weak or mixed curves; inactive = no such curve, though single readings can be large; an effect the other way counts as inactive or inconclusive.
# Columns and labels:
# [1] = qHTS assay to identify aromatase inhibitors - cell viability counter screen (AID 743084);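 note: cells stimulated with testosterone during compound exposure; nearly all actives have a fitted effect of over 55% in size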; note: potency is the fitted concentration of half-maximal effect
# [2] = biological target: Aryl hydrocarbon receptor (Homo sapiens) (UniProt P35869); experiment: qHTS assay to identify small molecule that activate the aryl hydrocarbon receptor (AhR) signaling pathway (AID 743085);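 note: HG2L7.5c1 human HepG2 liver cells with stably integrated DRE-driven firefly reporter; series mostly up to about 70 µM; nearly all actives have a fitted effect of over 15% in size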
# Sequence of Aryl hydrocarbon receptor (Homo sapiens) (P35869 whole entry, looked up): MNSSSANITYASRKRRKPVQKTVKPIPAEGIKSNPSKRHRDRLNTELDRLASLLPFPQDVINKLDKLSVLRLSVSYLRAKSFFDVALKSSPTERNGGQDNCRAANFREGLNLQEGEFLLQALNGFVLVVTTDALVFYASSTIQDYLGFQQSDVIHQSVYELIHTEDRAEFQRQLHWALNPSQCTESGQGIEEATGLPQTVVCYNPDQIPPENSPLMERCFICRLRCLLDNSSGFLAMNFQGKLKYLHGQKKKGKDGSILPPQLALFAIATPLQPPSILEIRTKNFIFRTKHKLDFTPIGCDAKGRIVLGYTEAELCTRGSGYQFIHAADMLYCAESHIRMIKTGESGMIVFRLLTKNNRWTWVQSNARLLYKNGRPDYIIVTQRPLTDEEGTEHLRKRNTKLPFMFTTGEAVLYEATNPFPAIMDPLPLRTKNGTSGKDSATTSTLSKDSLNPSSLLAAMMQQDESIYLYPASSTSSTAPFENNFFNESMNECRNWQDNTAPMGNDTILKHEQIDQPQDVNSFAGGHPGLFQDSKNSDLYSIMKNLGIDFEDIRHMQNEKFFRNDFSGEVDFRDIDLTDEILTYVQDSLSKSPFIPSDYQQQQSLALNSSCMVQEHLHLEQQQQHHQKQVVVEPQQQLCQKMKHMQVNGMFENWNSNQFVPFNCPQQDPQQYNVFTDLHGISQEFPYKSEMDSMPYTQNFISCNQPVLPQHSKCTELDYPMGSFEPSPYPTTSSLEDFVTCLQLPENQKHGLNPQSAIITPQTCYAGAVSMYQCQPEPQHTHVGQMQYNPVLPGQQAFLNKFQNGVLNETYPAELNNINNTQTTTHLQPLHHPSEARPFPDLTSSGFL
# Outline: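 HepG2 cells stably carrying a 20-DRE firefly luciferase reporter (HG2L7.5c1) treated with compound for 24 hr at 37C. Luciferase read by ONE-Glo luminescence, with CellTiter-Fluor viability read first.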
# [3] = qHTS assay to identify small molecule that activate the aryl hydrocarbon receptor (AhR) signaling pathway - cell viability counter screen (AID 743086); note: nearly all actives have a fitted effect of over 45% in size; note: potency is the fitted concentration of half-maximal effect;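 for viability change, negative = cytotoxic: HepG2 liver cells carrying the AhR DRE luciferase reporter; series mostly up to about 70 µM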
# Outline: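 HepG2-AhR-luc (HG2L7.5c1) cells, 4000/well, were preincubated 5 h at 37C, exposed to compound in qHTS format for 24 hr at 37C, then given CellTiter-Fluor for 30 min; viability was read as fluorescence in the reporter wells.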
# [4] = qHTS assay for small molecule agonists of the antioxidant response element (ARE) signaling pathway (AID 743202; active = well fitted activation curve with a large enough effect in the signal ratio in the repeat runs, not every such curve was filed as active; the % refers to the signal ratio)
# Outline: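 Following a 16 h, 37 C exposure of reporter HepG2 cells (ARE-driven beta-lactamase, 2,000 cells/well) to compounds, FRET substrate was applied for 2 h at room temperature and fluorescence intensity recorded.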
# [5] = qHTS assay for small molecule activators of the heat shock response signaling pathway - cell viability counter screen (AID 743209); note: nearly all actives have a fitted effect of over 50% in size
# Outline: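 Cytotoxicity counter screen run in the same wells as the heat-shock bla reporter assay: HeLa HSE-bla cells, 5 h compound exposure at 37 C, viability read by CellTiter-Glo luminescence.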
# [6] = qHTS assay to identify small molecule agonists of the peroxisome proliferator-activated receptor delta (PPARd) signaling pathway - cell viability counter screen (AID 743211); note: nearly all actives have a fitted effect of over 55% in size; note: potency is the fitted concentration of half-maximal effect
# Outline: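 PPARd-bla HEK293H cells (3000/well) were pre-incubated 5 h at 37 C, then exposed to compound for 17 h at 37 C. After 2 h with LiveBLAzer substrate, CellTiter-Glo was added to the same wells; luminescence read after 30 min at room temperature.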
# [7] = qHTS assay to identify small molecule antagonists of the peroxisome proliferator-activated receptor delta (PPARd) signaling pathway - cell viability counter screen (AID 743213); note: nearly all actives have a fitted effect of over 50% in size; note: potency is the fitted concentration of half-maximal effect
# Outline: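 Cytotoxicity counter screen: CellTiter-Glo luminescence read 30 min after addition, in the same wells as the reporter assay. There, PPARd UAS-bla HEK293H cells (3000/well) were treated 17 h at 37 C with compound and 300 nM L165041.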
# [8] = qHTS assay to identify small molecule agonists of the farnesoid-X-receptor (FXR) signaling pathway - cell viability counter screen (AID 743218); note: nearly all actives have a fitted effect of over 45% in size; note: potency is the fitted concentration of half-maximal effect
# Outline: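 Viability counter screen in the same wells: CellTiter-Glo luminescence, 30 min room-temperature incubation, measured after the beta-lactamase read. Cells were GeneBLAzer FXR-UAS-bla HEK 293T, compound-treated 16 h at 37C.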
# [9] = qHTS assay to identify small molecule antagonists of the farnesoid-X-receptor (FXR) signaling pathway - cell viability counter screen (AID 743221; active = well fitted cell-killing curve with a large enough effect in the repeat runs, not every such curve was filed as active; note: nearly all actives have a fitted effect of over 50% in size; note: potency is the fitted concentration of half-maximal effect)
# Outline: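 GeneBLAzer FXR-UAS-bla HEK 293T cells, compound plus chenodeoxycholic acid (50 uM final), 16 h at 37 C. CellTiter-Glo added to the same wells after the beta-lactamase read; luminescence read after 30 min at room temperature as viability.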
# [10] = biological target: Vitamin D3 receptor (Homo sapiens) (UniProt P11473); experiment: qHTS assay to identify small molecule agonists of the vitamin D receptor (VDR) signaling pathway (AID 743222; calls by dose curve)
# Sequence of Vitamin D3 receptor (Homo sapiens) (P11473 whole entry, looked up): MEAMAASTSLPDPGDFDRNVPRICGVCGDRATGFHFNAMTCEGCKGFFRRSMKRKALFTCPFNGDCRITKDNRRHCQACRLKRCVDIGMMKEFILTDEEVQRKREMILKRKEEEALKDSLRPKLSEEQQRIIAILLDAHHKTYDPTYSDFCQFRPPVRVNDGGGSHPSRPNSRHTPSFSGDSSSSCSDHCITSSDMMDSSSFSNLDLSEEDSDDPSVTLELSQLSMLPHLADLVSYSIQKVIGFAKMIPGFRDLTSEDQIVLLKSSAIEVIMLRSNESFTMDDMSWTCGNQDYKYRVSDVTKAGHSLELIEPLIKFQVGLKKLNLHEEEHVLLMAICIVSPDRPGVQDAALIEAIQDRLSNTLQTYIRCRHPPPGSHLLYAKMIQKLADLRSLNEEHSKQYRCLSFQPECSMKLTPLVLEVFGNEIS
# Outline: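 Agonist mode, beta-lactamase reporter: fluorescence from LiveBLAzer B/G FRET substrate (2 h, room temperature) read after 16 h compound treatment at 37 C of VDR-bla cells, which were pre-incubated 4 h after seeding.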
# [11] = qHTS assay to identify small molecule antagonists of the peroxisome proliferator-activated receptor gamma (PPARg) signaling pathway - cell viability counter screen (AID 743194); note: nearly all actives have a fitted effect of over 55% in size
# Outline: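 PPARg-UAS-bla HEK293H cells were plated, rested 5 h at 37 C, then treated with compounds plus rosiglitazone (50 nM final) for 17 h at 37 C; viability was then read by CellTiter-Glo luminescence after 30 min at room temperature.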
# [12] = qHTS assay for small molecule agonists of the antioxidant response element (ARE) signaling pathway - cell viability counter screen (AID 743203; calls by dose curve; note: nearly all actives have a fitted effect of over 55% in size)
# Outline: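 Viability counter screen: CellTiter-Glo luminescence, read after 30 min at room temperature, in ARE-bla HepG2 wells. Compound exposure lasted 16 h at 37C/5% CO2, following a 5 h pre-incubation of the cells after plating.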
# [13] = biological target: Peroxisome proliferator-activated receptor delta (Homo sapiens) (UniProt Q03181); experiment: qHTS assay to identify small molecule agonists of the peroxisome proliferator-activated receptor delta (PPARd) signaling pathway (AID 743212; calls by dose curve)
# Sequence of Peroxisome proliferator-activated receptor delta (Homo sapiens) (Q03181 whole entry, looked up): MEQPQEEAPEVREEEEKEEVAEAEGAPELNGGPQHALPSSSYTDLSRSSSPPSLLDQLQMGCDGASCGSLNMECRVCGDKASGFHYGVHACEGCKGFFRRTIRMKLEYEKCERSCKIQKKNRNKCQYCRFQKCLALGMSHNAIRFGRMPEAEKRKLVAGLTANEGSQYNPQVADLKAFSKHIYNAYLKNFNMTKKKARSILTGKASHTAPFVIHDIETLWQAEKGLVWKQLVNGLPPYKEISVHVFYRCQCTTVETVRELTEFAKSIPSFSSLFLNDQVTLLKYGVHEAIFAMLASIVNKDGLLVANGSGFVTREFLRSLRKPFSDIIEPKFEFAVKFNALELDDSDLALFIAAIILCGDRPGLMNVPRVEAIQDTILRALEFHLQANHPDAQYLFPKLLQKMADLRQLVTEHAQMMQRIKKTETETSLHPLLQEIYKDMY
# Outline: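 Beta-lactamase reporter read by fluorescence (LiveBLAzer B/G FRET, 2 h, room temperature). Test agents, in DMSO, incubated at 37 C with PPARd-bla HEK293H cells.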
# [14] = biological target: Vitamin D3 receptor (Homo sapiens) (UniProt P11473); experiment: qHTS assay to identify small molecule antagonists of the vitamin D receptor (VDR) signaling pathway (AID 743223; active = well fitted inhibition curve with a large enough effect in the signal ratio in the repeat runs, not every such curve was filed as active; the % refers to the signal ratio)
# Outline: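 VDR-bla cells were treated with compound plus 3 nM final 1alpha,25-dihydroxyvitamin D3 for 16 h at 37C. Beta-lactamase reporter read by B/G FRET substrate fluorescence after 2 h at room temperature. qHTS format.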
# [15] = qHTS assay for small molecule activators of the heat shock response signaling pathway (AID 743210; active = well fitted activation curve with a large enough effect in the signal ratio in the repeat runs, with a control signal flat, not every such curve was filed as active; the % refers to the signal ratio; note: series mostly up to about 63 µM)
# Outline: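 Heat shock element–beta-lactamase HeLa reporter cells; qHTS with compounds for 5 h at 37 C; detection by FRET substrate fluorescence after 2.5 h at RT.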
# [16] = biological target: Peroxisome proliferator-activated receptor delta (Homo sapiens) (UniProt Q03181); experiment: qHTS assay to identify small molecule antagonists of the peroxisome proliferator-activated receptor delta (PPARd) signaling pathway (AID 743215; active = well fitted inhibition curve with a large enough effect in the signal ratio in the repeat runs, not every such curve was filed as active; the % refers to the signal ratio;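 note: cells stimulated with agonist L165041 at 300 nM final during compound exposure; series mostly up to about 62 µM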)
# Outline: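 Agonist L165041 (300 nM final) added with compound to PPARd-bla HEK293H UAS-bla reporter cells; 17 h incubation at 37 C. Read-out: LiveBLAzer FRET substrate, 2 h at room temperature, fluorescence intensity.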
# [17] = biological target: Peroxisome proliferator-activated receptor gamma (Homo sapiens) (UniProt P37231); experiment: qHTS assay to identify small molecule agonists of the peroxisome proliferator-activated receptor gamma (PPARg) signaling pathway (AID 743094; active = well fitted activation curve with a large enough effect in the signal ratio in the repeat runs, not every such curve was filed as active; the % refers to the signal ratio)
# Sequence of Peroxisome proliferator-activated receptor gamma (Homo sapiens) (P37231 whole entry, looked up): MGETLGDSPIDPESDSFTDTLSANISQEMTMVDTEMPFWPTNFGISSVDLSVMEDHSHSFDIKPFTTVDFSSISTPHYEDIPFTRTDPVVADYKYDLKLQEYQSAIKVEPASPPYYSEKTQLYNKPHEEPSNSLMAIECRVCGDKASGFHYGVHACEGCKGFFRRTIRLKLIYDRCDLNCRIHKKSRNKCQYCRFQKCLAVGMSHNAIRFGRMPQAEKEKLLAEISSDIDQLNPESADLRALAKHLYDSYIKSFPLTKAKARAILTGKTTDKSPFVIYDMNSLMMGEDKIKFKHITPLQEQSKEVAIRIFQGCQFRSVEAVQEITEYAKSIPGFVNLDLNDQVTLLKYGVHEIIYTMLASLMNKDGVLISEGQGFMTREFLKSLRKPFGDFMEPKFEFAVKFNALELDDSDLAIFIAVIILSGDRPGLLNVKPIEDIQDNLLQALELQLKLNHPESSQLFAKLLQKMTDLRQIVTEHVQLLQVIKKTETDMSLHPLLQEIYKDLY
# Outline: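 Agonist activity was taken from a beta-lactamase reporter (FRET substrate, 1 h at room temperature) in HEK293H cells carrying a PPARg UAS-bla construct. Compounds in DMSO were incubated 17 h at 37C after a 5 h cell pre-incubation.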
# [18] = biological target: Peroxisome proliferator-activated receptor gamma (Homo sapiens) (UniProt P37231); experiment: qHTS assay to identify small molecule antagonists of the peroxisome proliferator-activated receptor gamma (PPARg) signaling pathway (AID 743191; calls by dose curve; note: series mostly up to about 63 µM; nearly all actives have a fitted effect of over 30% in size)
# Outline: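 GeneBLAzer PPARg UAS-bla HEK293H cells carrying a UAS-driven beta-lactamase reporter were plated at 3000 cells/well, preincubated 5 h at 37C, then given compound for 17 h at 37C; LiveBLAzer B/G FRET substrate was read after 1 h at room temperature.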
# [19] = biological target: Bile acid receptor (Homo sapiens) (UniProt Q96RI1); experiment: qHTS assay to identify small molecule antagonists of the farnesoid-X-receptor (FXR) signaling pathway (AID 743217; active = well fitted inhibition curve with a large enough effect in the signal ratio in the repeat runs, not every such curve was filed as active; the % refers to the signal ratio)
# Sequence of Bile acid receptor (Homo sapiens) (Q96RI1 whole entry, looked up): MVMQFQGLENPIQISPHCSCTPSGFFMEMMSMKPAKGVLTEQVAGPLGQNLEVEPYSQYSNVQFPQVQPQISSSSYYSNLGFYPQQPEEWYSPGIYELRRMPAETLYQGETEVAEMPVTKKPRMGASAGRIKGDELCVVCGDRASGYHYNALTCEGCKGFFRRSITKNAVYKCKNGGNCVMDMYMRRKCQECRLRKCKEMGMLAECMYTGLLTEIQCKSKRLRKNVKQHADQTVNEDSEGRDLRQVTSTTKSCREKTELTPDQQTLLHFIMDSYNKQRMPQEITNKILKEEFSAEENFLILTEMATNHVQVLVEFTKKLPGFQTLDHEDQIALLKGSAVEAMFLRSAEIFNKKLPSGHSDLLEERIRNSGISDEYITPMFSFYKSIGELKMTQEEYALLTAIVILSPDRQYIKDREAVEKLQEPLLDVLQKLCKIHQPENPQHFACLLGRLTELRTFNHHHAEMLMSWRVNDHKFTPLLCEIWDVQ
# Outline: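 Antagonist mode: chenodeoxycholic acid at 50 uM final stimulates a UAS-driven beta-lactamase reporter in HEK 293T FXR-bla cells during 16 h, 37C compound exposure. Read-out is FRET substrate fluorescence after 2 h at room temperature.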
# [20] = biological target: Bile acid receptor (Homo sapiens) (UniProt Q96RI1); experiment: qHTS assay to identify small molecule agonists of the farnesoid-X-receptor (FXR) signaling pathway (AID 743220; active = well fitted activation curve with a large enough effect in the signal ratio in the repeat runs, not every such curve was filed as active; the % refers to the signal ratio)
# Outline: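 FXR-UAS-bla HEK 293T cells carrying a UAS-driven beta-lactamase reporter were plated for 5 h at 37C/5% CO2, then exposed to DMSO-dissolved Tox21 10K compounds for 16 h at 37C. A LiveBLAzer B/G FRET substrate was loaded for 2 h at room temperature before fluorescence reading.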
compound,measurement,setting,value
CN(C)CCCN1c2ccccc2CCc2ccc(Cl)cc21,Potency,[1],48.6 µM (active)
same,Potency,[2],inactive
same,Potency,[3],27.3 µM (active)
same,Potency,[4],inactive
same,outcome,[5],inactive
same,Potency,[6],38.9 µM (active) and 29.8 µM (active)
same,Potency,[7],21.9 µM (active) and 13.3 µM (active)
same,Potency,[8],24.5 µM (active)
same,Potency,[9],49 µM (active)
same,outcome,[10],inactive
NS(=O)(=O)c1cc(C(=O)O)cc(N2CCCC2)c1Oc1ccccc1,Potency,[1],inactive
same,Potency,[2],inactive
same,Potency,[3],inactive
same,outcome,[11],inactive
same,Potency,[4],inactive
same,Potency,[12],inactive
same,outcome,[5],inactive
same,outcome,[13],inactive
same,Potency,[7],inactive
same,Potency,[8],inactive
same,Potency,[9],inactive
same,outcome,[10],inactive
same,outcome,[14],inactive
CC(=O)Nc1c(I)cc(I)c(C(=O)O)c1I,Potency,[1],inactive
same,Potency,[2],inactive
same,Potency,[3],inactive
same,outcome,[11],inactive
same,Potency,[4],inactive
same,outcome,[5],inactive
same,outcome,[15],inactive
same,Potency,[6],inactive
same,outcome,[13],inactive
same,Potency,[7],inactive
same,Potency,[16],inactive
same,Potency,[8],inactive
same,Potency,[9],inactive
same,outcome,[10],inactive
same,outcome,[14],inactive
CCN1CCC[C@H]1CNC(=O)c1c(O)c(Cl)cc(Cl)c1OC,Potency,[1],inactive
same,Potency,[2],inactive
same,Potency,[3],inactive
same,outcome,[11],inactive
same,Potency,[4],inactive
same,Potency,[12],inactive
same,outcome,[5],inactive
same,outcome,[15],inactive
same,Potency,[6],inactive
same,outcome,[13],inactive
same,Potency,[8],inactive
same,Potency,[9],inactive
N=C(N)c1ccc(OCCCOc2ccc(C(=N)N)cc2)cc1,Potency,[1],inactive
same,Potency,[2],inactive
same,outcome,[17],inactive
same,Potency,[18],inactive
same,outcome,[11],inactive
same,Potency,[12],inactive
same,outcome,[5],inactive
same,outcome,[15],inactive
same,Potency,[6],inactive
same,outcome,[13],inactive
same,Potency,[7],inactive
same,Potency,[8],inactive
same,Potency,[9],inactive
same,outcome,[10],inactive
same,outcome,[14],inactive
Cc1c(O)cccc1O,Potency,[1],inactive
same,Potency,[3],inactive
same,outcome,[17],inactive
same,Potency,[18],inactive
same,outcome,[11],inactive
same,Potency,[4],inactive
same,Potency,[12],inactive
same,outcome,[5],inactive
same,outcome,[15],inactive
same,Potency,[6],inactive
same,outcome,[13],inactive
same,Potency,[7],inactive
same,outcome,[19],inactive
same,Potency,[8],inactive
same,outcome,[20],inactive
same,Potency,[9],inactive
same,outcome,[10],inactive
same,outcome,[14],inactive
CCOC(=O)[C@H](CCc1ccccc1)N[C@@H](C)C(=O)N1[C@H](C(=O)O)C[C@@H]2CCC[C@@H]21,Potency,[1],inactive
same,Potency,[3],inactive
same,outcome,[17],inactive
same,Potency,[18],inactive
same,outcome,[11],inactive
same,Potency,[4],inactive
same,Potency,[12],inactive
same,outcome,[5],inactive
same,outcome,[15],inactive
same,Potency,[6],inactive
same,outcome,[13],inactive
same,Potency,[7],inactive
same,Potency,[16],inactive
same,Potency,[8],inactive
same,Potency,[9],inactive
same,outcome,[10],inactive
same,outcome,[14],inactive
CCCCCCCCCCCCCC=O,"activity change, negative = cytotoxicity",[1],-6.33% [at 8.47 µM]
same,"viability change, negative = cytotoxic",[3],3.67% [at 8.47 µM]
same,activation,[17],-7.22% [at 7.08 µM]
same,"ratio activity, negative = inhibition",[18],-1.51% [at 5.95 µM]
same,"activity change, negative = cytotoxicity",[11],14.4% [at 5.95 µM]
same,activation,[4],-7.51% [at 8.36 µM]
same,"viability change, negative = cytotoxic",[12],1.02% [at 8.36 µM]
same,"activity change, negative = cytotoxicity",[5],-3.36% [at 5.95 µM]
same,activation,[15],-0.951% [at 5.95 µM]
same,"activity change, negative = cytotoxicity",[6],7.31% [at 5.95 µM]
same,activation,[13],0.125% [at 5.95 µM]
same,"viability change, negative = cytotoxic",[7],-6.97% [at 6.26 µM]
same,"viability change, negative = cytotoxic",[8],0% [at 5.95 µM]
same,"activity change, negative = cytotoxicity",[9],-2.35% [at 5.95 µM]
